MITF TRPM1 inh: reduces MITF-dependent TRPM1 promoter luciferase signal. SK-MEL-5 TRPM1 promoter luciferase, 24 h. inhibition, % at 12.5 µM. 330,000 tested, 0.83% active. AID 488899;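 active = mean inhibition across replicates of 60% or more, whatever share of single replicates reaches that level; inconclusive = some that reach 60%, reason not given; inactive = mean inhibition across replicates below 60%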
EBV LMP1 NFkB: reduces LMP1-driven NF-kappaB luciferase signal; inhibition, % at 12.5 µM; 350,000 tested, 0.69% active; LMP1-induced NF-kappaB luciferase reporter cells, luminescence; in the data active = inhibition above about 41%; inconclusive = no clear call, values can overlap the other calls;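 note: 0% = neutral control wells and 100% = reference inhibitor control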
Peg3 promoter: inhibitors of Peg3 promoter; inhibition, % at 20 µM; HeLa PEG-Prom luciferase reporter, luminescence, overnight; 360,000 tested, 1.7% active;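 active = inhibition of at least 50% at 20 µM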
TWEAK Fn14 block: TWEAK-Fn14 signaling inhibition; TWEAK-stimulated Fn14 reporter cells, luciferase luminescence, 8 h; inhibition, % at 10 µM; 360,000 tested, 2% active; AID 1159606; in the data active = inhibition above about 50%
TROY NFkB inh: blocks TROY-dependent signaling in reporter cells | Q293 LMP1-TROYcd NF-kB luciferase reporter, 4 h | 360,000 tested, 0.98% active | inhibition, % at 10 µM;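 active = compounds whose plate-normalised and pattern-corrected inhibition of the luciferase reporter signal at the single screening dose is 50% or more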
Shn3 3UTR inh: Schnurri-3 reporter inhibition in Clone20 osteoblasts; Clone20 osteoblast Shn3 3'UTR firefly luciferase, 24 h; inhibition, % at 12.5 µM; 360,000 tested, 0.52% active;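 active = mean inhibition of at least 75% with every replicate also reaching 75%; inconclusive = mean inhibition at least 75% but some replicate below; inactive = mean inhibition below 75%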;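 note: 0% = median of neutral control wells and 100% = pilot-screen positive control compound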
Active calls of the source: *. In the library only some 4.1% were active in any assay of this set; here they are far more common.

What do the screens show for `CN(C)CC(O)c1ccc(C=Cc2ccc(Cl)cc2)cc1` (centres undefined)?
MITF TRPM1 inh: 78*; EBV LMP1 NFkB: -66; Peg3 promoter: 104*; TWEAK Fn14 block: -100; TROY NFkB inh: -27; Shn3 3UTR inh: -22

Results for CCc1ccc(NC(=O)COc2ccc(/C=C(/C#N)c3nc4ccccc4[nH]3)cc2OC)cc1 ?
MITF TRPM1 inh: -1; EBV LMP1 NFkB: -1; Peg3 promoter: 57*; TWEAK Fn14 block: 7; TROY NFkB inh: 15; Shn3 3UTR inh: -14

How did O=C(c1ccc(O)c(Br)c1)c1cc(Br)ccc1O do in these assays?
MITF TRPM1 inh: 9; EBV LMP1 NFkB: -3; Peg3 promoter: 36; TWEAK Fn14 block: 50; TROY NFkB inh: 50*; Shn3 3UTR inh: -7

Results for Cc1cc(F)ccc1S(=O)(=O)Nc1ccccc1C(=O)Nc1ccccc1-c1nc2ccccc2[nH]1 ?
MITF TRPM1 inh: inconclusive; EBV LMP1 NFkB: -18; Peg3 promoter: 96*; TWEAK Fn14 block: 102*; TROY NFkB inh: 70*; Shn3 3UTR inh: 91*

How did CCCCCCNC(=O)O[C@H]1Cn2c(=O)ccc(=O)n2[C@@H]2CN(S(=O)(=O)c3ccc(C)cc3)C[C@]12O do in these assays?
EBV LMP1 NFkB: 8; Peg3 promoter: 103*; TWEAK Fn14 block: 89*; TROY NFkB inh: 13; Shn3 3UTR inh: 91*

What do the screens show for `O=C(Nc1sc2c(c1C(=O)O)CCCCC2)c1ccccc1`?
MITF TRPM1 inh: -56; EBV LMP1 NFkB: 3; Peg3 promoter: -215; TWEAK Fn14 block: 64*; TROY NFkB inh: 37; Shn3 3UTR inh: -59

Results for c1ccc(OCCN2CCN(C(c3ccccc3)c3ccccc3)CC2)cc1 ?
MITF TRPM1 inh: -5; EBV LMP1 NFkB: 1; Peg3 promoter: 24; TWEAK Fn14 block: -2; TROY NFkB inh: 8; Shn3 3UTR inh: 14

How did O=C(Nc1ccc(Br)cc1)C1CCN(C(=O)c2ccco2)CC1 do in these assays?
MITF TRPM1 inh: -4; EBV LMP1 NFkB: 0; Peg3 promoter: 1; TWEAK Fn14 block: 55*; TROY NFkB inh: -14; Shn3 3UTR inh: -17

Results for COc1ccc2cc(C#N)c(SCC(=O)N3CC(=O)Nc4ccccc43)nc2c1 ?
MITF TRPM1 inh: -8; EBV LMP1 NFkB: 5; Peg3 promoter: 23; TWEAK Fn14 block: -2; TROY NFkB inh: -4; Shn3 3UTR inh: 9

How did O=C(CCN1C(=O)S/C(=C\C=C\c2ccccc2)C1=O)Nc1ccc(O)cc1 do in these assays?
MITF TRPM1 inh: -31; EBV LMP1 NFkB: -42; Peg3 promoter: 6; TWEAK Fn14 block: 58*; TROY NFkB inh: -6; Shn3 3UTR inh: -28

Results for Cn1c(C(=O)O)c(CC(=O)Nc2ccc3c(c2)OCCO3)c2ccccc21 ?
MITF TRPM1 inh: 6; EBV LMP1 NFkB: 36; Peg3 promoter: -138; TWEAK Fn14 block: 92*; TROY NFkB inh: 77*

How did Cc1ccc(CCNC(=O)CN(C)S(=O)(=O)c2ccc3c(c2)n(C)c(=O)c(=O)n3C)cc1 do in these assays?
MITF TRPM1 inh: -2; EBV LMP1 NFkB: -3; Peg3 promoter: 9; TWEAK Fn14 block: -1; TROY NFkB inh: 16; Shn3 3UTR inh: -9

Results for O=C(NCCCCc1ccccc1)c1ccccc1 ?
MITF TRPM1 inh: 5; EBV LMP1 NFkB: 5; Peg3 promoter: -29; TWEAK Fn14 block: 23; TROY NFkB inh: -29; Shn3 3UTR inh: -1

What do the screens show for `CN(CC(O)COCc1ccccc1F)C1CCCCC1` (centres undefined)?
MITF TRPM1 inh: 3; EBV LMP1 NFkB: 6; Peg3 promoter: 2; TWEAK Fn14 block: 64*; TROY NFkB inh: 5; Shn3 3UTR inh: 3

How did CCOc1ccc(-n2cnc3sc(C)c(C)c3c2=O)cc1 do in these assays?
MITF TRPM1 inh: -16; EBV LMP1 NFkB: 3; Peg3 promoter: -18; TWEAK Fn14 block: -5; TROY NFkB inh: 6; Shn3 3UTR inh: -2

What do the screens show for `COc1ccc(Cn2nnnc2C(C(C)C)N(Cc2ccco2)Cc2cccs2)cc1` (centres undefined)?
MITF TRPM1 inh: -1; EBV LMP1 NFkB: -4; Peg3 promoter: 19; TWEAK Fn14 block: 80*; Shn3 3UTR inh: 39

What do the screens show for `Cn1ccc2c(-c3cccc(C=O)c3F)cc3c(c21)C1CCC3C1` (centres undefined)?
Peg3 promoter: 10; TWEAK Fn14 block: 51*; TROY NFkB inh: 55*; Shn3 3UTR inh: 8

How did Cn1nccc1C(=O)NC1CC(C)(C)Cc2c1cnn2-c1ccc(F)cc1 (centres undefined) do in these assays?
MITF TRPM1 inh: 5; EBV LMP1 NFkB: -5; Peg3 promoter: 11; TWEAK Fn14 block: 4; TROY NFkB inh: 1; Shn3 3UTR inh: -6

How did Cc1ccc(-c2noc(Cn3cc(S(=O)(=O)N4CCCC4)ccc3=O)n2)cc1 do in these assays?
MITF TRPM1 inh: -26; EBV LMP1 NFkB: -6; Peg3 promoter: -55; TWEAK Fn14 block: -15; TROY NFkB inh: -4; Shn3 3UTR inh: -4

What do the screens show for `O=C(c1sc2cc([N+](=O)[O-])ccc2c1Cl)N1CCOCC1`?
MITF TRPM1 inh: 2; EBV LMP1 NFkB: 61*; Peg3 promoter: 7; TWEAK Fn14 block: -1; TROY NFkB inh: -1; Shn3 3UTR inh: 5

What do the screens show for `CSc1cccc(NS(=O)(=O)c2ccc3c(c2)CCN3C(C)=O)c1`?
MITF TRPM1 inh: 24; EBV LMP1 NFkB: 24; Peg3 promoter: 42; TWEAK Fn14 block: 39; TROY NFkB inh: 33; Shn3 3UTR inh: 89*

How did CC(C)Oc1ccc(C(=O)Nc2nnc(SCC(=O)N3CCOCC3)s2)cc1 do in these assays?
MITF TRPM1 inh: 51; EBV LMP1 NFkB: 70*; Peg3 promoter: 38; TWEAK Fn14 block: 50*; TROY NFkB inh: -8; Shn3 3UTR inh: 35

Results for CCSc1nc(-c2ccccc2)c(C#N)c(=O)[nH]1 ?
MITF TRPM1 inh: 4; EBV LMP1 NFkB: 3; Peg3 promoter: 18; TWEAK Fn14 block: 7; TROY NFkB inh: 4; Shn3 3UTR inh: 19

How did O=C(/C=C/c1cccc([N+](=O)[O-])c1)c1ccc([N+](=O)[O-])o1 do in these assays?
MITF TRPM1 inh: 99*; EBV LMP1 NFkB: 14; Peg3 promoter: 100*; TWEAK Fn14 block: 98*; TROY NFkB inh: 73*; Shn3 3UTR inh: 97*

Results for O=C(O)c1ccccc1C(=O)OC1CCCC2CCCC21 (centres undefined) ?
MITF TRPM1 inh: 10; EBV LMP1 NFkB: -4; Peg3 promoter: -1; TWEAK Fn14 block: -2; TROY NFkB inh: -13; Shn3 3UTR inh: -9

Results for O=C(C[C@@H]1C/C=C\C[C@@H](NC(=O)OCC2c3ccccc3-c3ccccc32)C(=O)OC[C@@H](Cc2ccccc2)NC1=O)NCCO ?
MITF TRPM1 inh: -4; EBV LMP1 NFkB: 9; Peg3 promoter: 22; TWEAK Fn14 block: -6; TROY NFkB inh: 3; Shn3 3UTR inh: 58

How did c1ccc(COc2cccc(CN3CCCCC3)c2)cc1 do in these assays?
MITF TRPM1 inh: 1; EBV LMP1 NFkB: 5; Peg3 promoter: -4; TWEAK Fn14 block: 103*; TROY NFkB inh: -26; Shn3 3UTR inh: 5
